PubChem BioAssay
Active and inactive are the calls of the source.

Assays:
[1] = test system: Plasmodium falciparum Sir2 (PF13_0152, Sir2A); assay: pfSir2 binders on small-molecule microarrays, primary screen, biochemical, small-molecule microarray, 635 nm fluorescence (AID 1098); conditions: small-molecule microarray binding, fluorescence 635 nm; higher = more signal;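 also: score merges spot fluorescence intensity with its signal-to-noise ratio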
[2] = small-molecule microarray binders of probe aDKK1, primary screen, biochemical, biotinylated probe, 635/667 nm fluorescence (AID 1099); conditions: higher = more signal;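 also: score merges 667nm spot fluorescence with signal to noise across triplicate slides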
[3] = small-molecule microarray binders of probe aCHRDL2, primary screen, biochemical, biotinylated probe, 635/667 nm fluorescence (AID 1100); conditions: higher = more signal
[4] = splicing luciferase reporter signal modulators, primary screen, spliceosome inhibition project, cell-based, HEK293, splice +/- reporter (AID 1101); conditions: luminescence, 24 h, higher = more signal, called active from +8 up or from −8 down;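 also: HEK293 cells carrying a splicing-competent luciferase reporter gene; test concentration not given here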
[5] = biological target: Fibroblast growth factor 10 (Homo sapiens) (UniProt O15520); assay: FGF10 binders on small-molecule microarrays, primary screen, biochemical, small-molecule microarray, 635 nm fluorescence (AID 1102); conditions: FGF10 binding, fluorescence 635 nm, higher = more signal
Sequence of Fibroblast growth factor 10 (Homo sapiens) (O15520 whole entry, looked up): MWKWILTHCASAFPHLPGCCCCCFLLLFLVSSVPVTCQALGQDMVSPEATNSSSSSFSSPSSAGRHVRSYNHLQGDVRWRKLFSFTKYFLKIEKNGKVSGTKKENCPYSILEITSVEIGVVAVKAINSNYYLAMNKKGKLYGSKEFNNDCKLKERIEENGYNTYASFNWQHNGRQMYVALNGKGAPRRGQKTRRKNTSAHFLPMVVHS

[6] = test system: glycogen synthase kinase-3 (GSK3A per assay name; protocol says GSK3B); assay: GSK3 binders on small-molecule microarrays, primary screen, biochemical, small-molecule microarray, 635 nm fluorescence, GSK3A (AID 1103); conditions: small-molecule microarray binding, fluorescence 635 nm; higher = more signal; also: the record names both GSK3A and GSK3B
[7] = biological target: Epidermal growth factor receptor (Homo sapiens) (UniProt P00533); assay: EGFR binders on small-molecule microarrays, primary screen, biochemical, small-molecule microarray, 635 nm fluorescence (AID 1104); conditions: EGFR binding, higher = more signal;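 also: score merges 667 nm emission intensity with spot signal to noise over triplicate slides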
Sequence of Epidermal growth factor receptor (Homo sapiens) (P00533 whole entry, looked up): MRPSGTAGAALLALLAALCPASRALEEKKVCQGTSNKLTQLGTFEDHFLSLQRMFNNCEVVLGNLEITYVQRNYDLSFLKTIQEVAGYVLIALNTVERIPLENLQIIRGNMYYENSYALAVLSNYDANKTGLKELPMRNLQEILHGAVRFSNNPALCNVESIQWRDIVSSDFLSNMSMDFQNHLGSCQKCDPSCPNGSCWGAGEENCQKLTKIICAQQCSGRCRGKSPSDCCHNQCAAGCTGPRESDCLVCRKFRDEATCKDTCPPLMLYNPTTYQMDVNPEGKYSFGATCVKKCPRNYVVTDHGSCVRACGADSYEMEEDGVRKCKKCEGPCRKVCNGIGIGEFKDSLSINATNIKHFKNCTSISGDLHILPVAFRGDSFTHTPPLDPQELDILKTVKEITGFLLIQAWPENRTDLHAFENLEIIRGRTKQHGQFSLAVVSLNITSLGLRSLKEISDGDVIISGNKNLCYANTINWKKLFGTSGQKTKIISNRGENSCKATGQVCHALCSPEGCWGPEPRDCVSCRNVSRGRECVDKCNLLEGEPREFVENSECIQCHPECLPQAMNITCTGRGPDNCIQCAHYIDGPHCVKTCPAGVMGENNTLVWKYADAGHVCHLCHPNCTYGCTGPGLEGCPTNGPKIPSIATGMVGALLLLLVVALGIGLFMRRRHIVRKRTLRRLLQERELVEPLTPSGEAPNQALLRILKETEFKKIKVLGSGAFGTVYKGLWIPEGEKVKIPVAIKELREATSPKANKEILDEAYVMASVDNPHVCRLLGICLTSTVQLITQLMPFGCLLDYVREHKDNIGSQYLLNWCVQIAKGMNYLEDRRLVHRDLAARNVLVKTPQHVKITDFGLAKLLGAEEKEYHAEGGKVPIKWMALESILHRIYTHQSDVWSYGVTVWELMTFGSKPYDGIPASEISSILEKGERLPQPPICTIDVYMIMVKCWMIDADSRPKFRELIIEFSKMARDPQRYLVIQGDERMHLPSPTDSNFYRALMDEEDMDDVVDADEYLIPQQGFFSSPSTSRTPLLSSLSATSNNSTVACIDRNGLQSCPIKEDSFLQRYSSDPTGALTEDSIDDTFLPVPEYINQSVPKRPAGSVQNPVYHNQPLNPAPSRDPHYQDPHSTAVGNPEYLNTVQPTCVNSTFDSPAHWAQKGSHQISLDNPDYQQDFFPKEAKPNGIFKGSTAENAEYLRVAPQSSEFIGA

[8] = biological target: Follistatin-related protein 3 (Homo sapiens) (UniProt O95633); assay: FSTL3 binders on small-molecule microarrays, primary screen, biochemical, small-molecule microarray, 635 nm fluorescence (AID 1105); conditions: FSTL3 binding, higher = more signal;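 also: score merges emission near 667 nm and signal to noise per printed spot across three slides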
Sequence of Follistatin-related protein 3 (Homo sapiens) (O95633 whole entry, looked up): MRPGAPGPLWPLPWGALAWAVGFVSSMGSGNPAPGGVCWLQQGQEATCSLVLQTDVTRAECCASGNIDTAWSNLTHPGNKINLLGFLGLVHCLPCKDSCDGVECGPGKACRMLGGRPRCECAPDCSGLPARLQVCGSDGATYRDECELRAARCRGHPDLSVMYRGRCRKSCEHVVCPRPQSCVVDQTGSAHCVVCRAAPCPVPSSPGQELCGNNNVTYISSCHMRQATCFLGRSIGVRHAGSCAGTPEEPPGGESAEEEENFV

[9] = biological target: Dickkopf-related protein 1 (Homo sapiens) (UniProt O94907); assay: DKK1 binders on small-molecule microarrays, primary screen, biochemical, small-molecule microarray, 635 nm fluorescence scan (AID 1106); conditions: DKK1 binding, higher = more signal;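 also: score merges emission near 667 nm with signal to noise over three replicate slides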
Sequence of Dickkopf-related protein 1 (Homo sapiens) (O94907 whole entry, looked up): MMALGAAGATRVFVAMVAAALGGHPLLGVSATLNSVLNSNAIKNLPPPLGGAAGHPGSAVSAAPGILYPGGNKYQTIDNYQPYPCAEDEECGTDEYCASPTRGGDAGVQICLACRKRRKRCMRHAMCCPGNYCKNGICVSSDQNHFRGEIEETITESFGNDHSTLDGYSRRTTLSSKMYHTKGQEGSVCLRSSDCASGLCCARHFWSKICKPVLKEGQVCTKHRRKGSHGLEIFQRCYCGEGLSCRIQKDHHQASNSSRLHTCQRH

[10] = test system: Inhibin beta A chain (activin A); assay: INHBA (activin A) binders on microarrays, primary screen, biochemical, small-molecule microarray, 635 nm fluorescence scan (AID 1107); conditions: small-molecule microarray binding, higher = more signal;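 also: mouse activin A protein probed at 4.33 µg/mL on printed slides; score merges bound-protein fluorescence near 667 nm with spot signal-to-noise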
[11] = test system: Human papillomavirus type 1a protein E7 (residues 44-93); assay: HPV1a E7 fragment binders on microarrays, primary screen, biochemical, small-molecule microarray, residues 44-93, 635 nm fluorescence (AID 1108); conditions: small-molecule microarray binding, fluorescence 635 nm; higher = more signal;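 also: E7 fragment applied at 1 µg/mL in TBST for 1 h at 4 C; score combines spot fluorescence with its signal to noise ratio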
[12] = modulators of HCV replicon luciferase signal, primary screen, HCV replication inhibitor project, Huh7 cells, luciferase reporter (AID 1109); conditions: 48 h, higher = more signal;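 also: huh7 hepatoma cells harbouring a luciferase neomycin HCV replicon reporter; luciferase luminescence as measure of HCV replicon replication; test concentration not given here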
[13] = biological target: Left-right determination factor 2 (Homo sapiens) (UniProt O00292); assay: LEFTY2 binders on small-molecule microarrays, primary screen, biochemical, small-molecule microarray, 635 nm fluorescence scan (AID 1110); conditions: LEFTY2 binding, higher = more signal
Sequence of Left-right determination factor 2 (Homo sapiens) (O00292 whole entry, looked up): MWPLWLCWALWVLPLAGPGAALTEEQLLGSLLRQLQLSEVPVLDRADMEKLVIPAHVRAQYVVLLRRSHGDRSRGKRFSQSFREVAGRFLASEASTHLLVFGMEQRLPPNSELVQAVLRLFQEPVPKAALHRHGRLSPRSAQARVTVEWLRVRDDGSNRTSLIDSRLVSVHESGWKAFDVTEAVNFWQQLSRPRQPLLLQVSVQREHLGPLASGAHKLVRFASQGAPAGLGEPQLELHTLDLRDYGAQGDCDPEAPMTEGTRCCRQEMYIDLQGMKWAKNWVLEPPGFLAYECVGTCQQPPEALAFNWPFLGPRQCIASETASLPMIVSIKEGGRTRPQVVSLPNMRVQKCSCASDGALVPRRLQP

[14] = biological target: Calmodulin-1 (Homo sapiens) (UniProt P0DP23); assay: CALM1 binders on microarrays, EGTA buffer, profiling panel, biochemical, small-molecule microarray, Cy5-labelled CALM1 (AID 1111); conditions: Cy5-CALM1 binding fluorescence, higher = more signal;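 also: labelled calmodulin applied in Tris saline Tween buffer holding calcium plus EGTA and DTT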
[15] = biological target: Calmodulin-1 (Homo sapiens) (UniProt P0DP23); assay: calcium-bound CALM1 binders on microarrays, profiling panel, artefact control for SMM control-protein annotation, biochemical, small-molecule microarray, Cy5-labelled CALM1, plus calcium (AID 1112); conditions: Cy5-CALM1 binding fluorescence, higher = more signal;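 also: score merges spot fluorescence with signal to noise from triplicate slides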
[16] = small-molecule microarray binders of probe aWnt5a, primary screen, biochemical, biotinylated probe, 635/667 nm fluorescence (AID 1113); conditions: higher = more signal;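 also: score merges 667 nm fluorescence intensity with signal-to-noise per printed feature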
[17] = small-molecule microarray binders of probe aShh, primary screen, biochemical, biotinylated probe, 635/667 nm fluorescence (AID 1114); conditions: higher = more signal;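 also: probe is biotin-labelled aShh protein from a stem cell growth factor screen; measures binding of labelled protein to compounds printed on the slide; score merges feature fluorescence at 667 nm with signal-to-noise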
[18] = small-molecule microarray binders of probe aNog, primary screen, biochemical, biotinylated probe, 635/667 nm fluorescence (AID 1115); conditions: higher = more signal;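 also: probe is biotinylated aNog protein used at 0.15 µg/mL for 1 h at 4 C; z-score combines 667 nm fluorescence of each spot with its signal to noise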
[19] = biological target: Torsin-1A-interacting protein 1 (Homo sapiens) (UniProt Q5JTV8); assay: LAP1 binders from COS7 cell lysate, primary screen, small-molecule microarray, 635/667 nm fluorescence (AID 1116); conditions: COS7-hLAP1 lysate binding, 635 nm fluorescence, higher = more signal
Sequence of Torsin-1A-interacting protein 1 (Homo sapiens) (Q5JTV8 whole entry, looked up): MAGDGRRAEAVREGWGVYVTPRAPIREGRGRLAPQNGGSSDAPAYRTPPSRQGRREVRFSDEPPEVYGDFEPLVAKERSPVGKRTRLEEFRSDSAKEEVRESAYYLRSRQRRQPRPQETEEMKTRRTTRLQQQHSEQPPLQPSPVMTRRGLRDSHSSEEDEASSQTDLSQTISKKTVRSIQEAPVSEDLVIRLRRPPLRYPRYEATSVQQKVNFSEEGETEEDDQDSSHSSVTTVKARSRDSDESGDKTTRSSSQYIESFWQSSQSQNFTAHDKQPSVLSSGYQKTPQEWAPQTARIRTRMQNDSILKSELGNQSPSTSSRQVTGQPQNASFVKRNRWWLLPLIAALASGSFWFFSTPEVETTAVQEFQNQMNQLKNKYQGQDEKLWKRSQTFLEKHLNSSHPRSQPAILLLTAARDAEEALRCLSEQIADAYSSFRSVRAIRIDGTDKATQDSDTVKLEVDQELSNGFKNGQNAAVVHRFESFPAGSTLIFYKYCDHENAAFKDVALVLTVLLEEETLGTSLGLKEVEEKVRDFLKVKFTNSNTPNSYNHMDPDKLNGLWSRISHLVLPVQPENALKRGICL

[20] = biological target: Alpha-bungarotoxin (Bungarus multicinctus) (UniProt P60615); assay: alpha-bungarotoxin binders on microarray, profiling panel, artefact control for SMM control protein annotation, biochemical, small-molecule microarray, Alexa647 label, 635/667 nm fluorescence (AID 1117); conditions: alpha-BTX-A647 binding fluorescence, higher = more signal
Sequence of Alpha-bungarotoxin (Bungarus multicinctus) (P60615 whole entry, looked up): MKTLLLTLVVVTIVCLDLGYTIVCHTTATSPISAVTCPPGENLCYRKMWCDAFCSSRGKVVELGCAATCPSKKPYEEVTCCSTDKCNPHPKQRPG

Compound	composite z-score [1]	composite z-score [2]	composite z-score [3]	z-score [4]	composite z-score [5]	composite z-score [6]	composite z-score [7]	composite z-score [8]	composite z-score [9]	composite z-score [10]	composite z-score [11]	z-score [12]	composite z-score [13]	composite z-score [14]	composite z-score [15]	composite z-score [16]	composite z-score [17]	composite z-score [18]	composite z-score [19]	composite z-score [20]
CC(CCN1CCc2nc(-c3ccccc3)c(-c3ccccc3)cc2C1)=NO[C@H](C)c1cn([C@H](CO)Cc2ccccc2)nn1	0.343	-0.0154	0.407	-0.534 (inactive)	-0.356	-0.135	-0.0273	0.177	-0.193	1.09	-0.93	-2.3	0.332	0.0521	0.509	-0.0242	-0.16	-0.0309	0.34	1.2
C#CCCCON=C1C[C@@H](O)[C@@H](O)[C@@H]2[C@@H]3C(=O)N(C[C@@H]4CCCO4)C(=O)[C@@H]3CC[C@@H]12	0.44	-0.244	-0.362	-0.28 (inactive)	0.732	0.223	0.469	0.67	0.449	0.397	0.578	0.367	0.386	-0.358	-0.129	-0.0865	-0.153	0.223	-0.0438	0.506
C[C@@H]1CC[C@H]2C(=O)N3[C@@H](CC[C@@H](C)[C@@H]3c3ccc(Br)cc3)C(=O)N2[C@H]1c1ccc(Br)cc1	0.223	-0.339	-0.355	-0.628 (inactive)	0.592	-0.0161	0.278	0.384	0.605	0.22	-0.0146	-1.82	0.31	-0.209	-0.188	-0.105	-0.138	-0.113	0.08	0.371
CC(C)=NO[C@H](C)c1cn([C@@H]2COC[C@H]2O)nn1	0.52	-0.0146	-0.607	-0.413 (inactive)	0.728	0.788	0.539	0.67	0.669	-0.0201	0.427	0.78	0.48	-0.312	-0.956	-0.169	-0.138	-0.216	0.26	0.159
CC(CCN1CCCCc2nc(C)c(C)cc21)=NO[C@@H](C)c1cc(-c2c(C)cc(C)cc2C)no1	1.41	-0.422	0.27	0.673 (inactive)	-0.488	-1.05	-1.51	-1.35	-0.0396	0.823	-0.384	-1.56	-0.747	-0.901	-0.891	-0.152	-0.221	-0.298	0.0623	-0.664
CON=C(C)CCN1CCc2nc(-c3ccccc3)c(-c3ccccc3)cc2C1	0.689	-0.104	0.173	-0.316 (inactive)	-0.0075	-0.478	0.629	0.272	0.468	1.25	-0.539	-4.3	-0.117	0.709	0.0504	-0.219	-0.0011	0.107	0.0735	-0.107
CCN1C(=O)[C@H]2[C@H]3[C@H](O)[C@H](O)CC(=NO[C@H](C)c4cn([C@@H]5COC[C@H]5O)nn4)[C@@H]3CC[C@H]2C1=O	-0.428	-0.19	-0.593	0.299 (inactive)	0.46	-0.162	0.219	-0.169	0.451	-0.322	-0.137	-0.936	0.684	-0.3	-0.4	-0.0445	-0.291	0.0043	-0.0938	-0.23
CCOC(=O)NN=C1C[C@@H](O)[C@@H](O)[C@@H]2[C@@H]3C(=O)N(C[C@@H]4CCCO4)C(=O)[C@@H]3CC[C@H]12	0.348	-0.0748	-0.317	0.488 (inactive)	0.515	0.417	0.401	0.264	0.504	0.17	0.463	-0.0078	0.828	-0.47	-0.593	-0.169	-0.0146	-0.166	0.998	-0.213
CC(C)(C)N1C(=O)[C@H]2[C@H]3[C@H](O)[C@H](O)CC(=NNC(=O)OCc4ccccc4)[C@@H]3CC[C@H]2C1=O	-0.106	-0.348	-0.518	0.305 (inactive)	0.487	0.554	0.251	0.376	0.455	-0.337	0.594	0.508	0.432	-0.213	-0.412	-0.0721	-0.399	-0.137	0.505	0.162
CCN1C(=O)[C@H]2[C@H]3[C@H](O)[C@H](O)CC(=NO[C@@H]4O[C@H](CO)[C@@H](O)[C@H](O)[C@H]4O)[C@H]3CC[C@H]2C1=O	0.0675	-0.219	-0.447	-0.0478 (inactive)	0.456	0.342	0.933	0.619	0.611	0.182	0.442	1.2	0.486	-0.354	-1.04	-0.0529	0.204	0.117	0.196	0.497
COC(=O)[C@H](C)NC(=O)CCC1CC(OC(=O)NCCc2ccc(F)cc2)CC2(CCCC(COC(=O)NCC3CCCCC3)O2)O1 (stereo not given in full)	0.662	-0.262	-0.446	-0.863 (inactive)	0.938	1.23	0.501	1.08	0.678	0.0532	1.39	-1.34	0.573	0.71	-0.039	-0.1	0.0469	0.144	0.774	0.382
